# Experimental data from the supplement of paper PMC6555819.
# Legend:
# Test in all cases: PBM binding z-score (relative to random genomic background probes); higher = stronger binding; sequences stand for … in GC…GCGATTGACAGCGTAGAATGAAGG
# [1] = tested on: RARb homodimer (NR concentration 270 nM)
# Summary of the method: (§1)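 Antibodies against each partner of ligand-free nuclear receptor dimers (one per run) detected binding on custom Agilent 4×180K protein-binding microarrays after 1 h incubation. The double-stranded probes had 34-nt variable regions carrying direct-repeat seeds, single-nucleotide variants, half-site ablations and random human genomic background sequences. Binding z-scores, from regression-normalized fluorescence, use the random background probes as reference.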
# [2] = tested on: RARg:RXRa (NR concentration 270 nM, RXRa partner concentration 90 nM)
# Summary of the method: as §1
# [3] = tested on: RARg homodimer (NR concentration 270 nM)
# Summary of the method: as §1
# [4] = tested on: RXRa DBDmut IVT, anti-RXR (DBD mutation: RXRa K156A/R161A, NR concentration 90 nM)
# Summary of the method: as §1
# [5] = tested on: RXRa homodimer (NR concentration 180 nM)
# Summary of the method: as §1
# [6] = tested on: THRa:RXRa (NR concentration 90 nM, RXRa partner concentration 90 nM)
# Summary of the method: as §1
# [7] = tested on: THRa homodimer (NR concentration 90 nM)
# Summary of the method: as §1
# [8] = tested on: VDR homodimer (NR concentration 270 nM)
# Summary of the method: as §1
Sequence,PBM binding z-score [1],PBM binding z-score [2],PBM binding z-score [3],PBM binding z-score [4],PBM binding z-score [5],PBM binding z-score [6],PBM binding z-score [7],PBM binding z-score [8]
TCATATAGGTAAAAGGTGATAGTCGGTGTGGTAA,1.15,0.851,0.577,1.76,1.86,0.901,0.434,0.283
CCTAGTTGGTCGGGAGGTCACACACCGGATATGA,4.12,4.67,3.83,0.718,5.07,3.56,2.93,3.06
CCTGCTAGGGCAATGGTCAGCTAAAGCAGCTCGC,0.431,0.176,0.604,-0.414,-0.159,-0.164,-0.86,-0.814
GCTGCTAGGTCAGGTTGGTCAGCTGACGGGTACG,2.62,2.79,3.56,0.752,1.09,1.81,0.492,0.505
AGAACGAGGGCAATGAGTTAATAGCACGGGTGGC,1.08,1.43,1.51,1.74,0.7,0.999,-0.107,1.99
ACTATTAGTTGAGACGAGGCCAACCGATAGGTTG,0.728,0.273,0.272,0.0149,0.182,2.57,0.433,0.394
TCTTGTAGAGCAACAGGAGGTTAAGAAAGATCGA,0.136,0.269,0.0354,0.0247,0.479,0.705,-0.732,-0.241
GGCACGAGGGCATTCGAGTTGATAGCATGGCGAT,0.614,1.04,1.53,3.11,0.455,3.42,-0.251,3.45
TCTATTAGTTGATTAGGGGAACCGAAACAGCGGA,0.155,0.431,0.32,1.67,0.729,0.257,0.319,0.458
TCTCGGAGGACACGAAGGTCGGAGCTTTCCAGAG,1.42,1.23,1.5,0.608,0.322,1.64,0.121,0.0854
CCTAGTAGGTCAAGGTCACACACGCTATAGGTAC,5.28,6.17,7.17,2.82,6.23,4.3,4.17,3.86
TAGCCTAGGTCAGAACGGGCCAGTATACGCTATA,1.79,2.22,2.92,-0.315,1.19,2.46,-0.361,-0.307
GCTGCTAGGTCAGGTTGGTCAGATAACGGGTACG,2.53,2.71,3.5,0.652,1.12,1.84,0.684,1.02
CCGTACGGGTCACTGACAGGTTATAGCATTTGGA,3.2,6.14,4.89,1.07,5.53,2.97,-0.108,0.766
ACTAGCAGGCCAAGTTTGGGCCACTCAAACAAAG,0.113,0.0368,0.111,-0.286,-0.539,0.356,-0.681,-0.556
CGAACTTGGTCAAGGACAGTGAATCTCCGCACGC,0.692,0.479,1.1,0.243,0.275,1.89,1.37,-0.254
TCTAGCAGGCTAGAGGGTCACTCAAGAGGTACGG,2.47,2.08,1.81,0.0423,2.42,1.59,-0.445,0.31
GCTATTAGTTGATAGGGCAACCGAATGATTCTCG,0.604,0.208,0.649,0.36,0.26,-0.111,-0.518,0.0585
GCTGCTAGGTCTACTGATGGTCAGCTAAAGCTCG,-0.175,-0.238,-0.555,0.147,-0.738,-0.635,-0.572,-0.893
TCTATTACTTGAAGGGCAACCGACGAGTCCGTTT,1.51,0.815,0.75,1.72,0.98,0.289,0.362,1.46
CCTTACGGGTGACTGACAGGTTATAGCATTTGGA,0.601,1.07,0.559,0.115,0.941,0.72,-0.154,-0.209
CCAATTAGTTGACCATAAGGGCAACCGAAGCTCG,2.16,1.22,1.02,0.647,0.634,1.98,1.5,0.962
TCGAGTAGGTTACCAATGGGGCATTCCGCTTTCT,0.449,0.942,0.197,0.173,0.226,-0.155,-0.631,-0.741
GGAACGAGGGCATTCGAGTTGACAGCATGGCGAT,0.801,1.2,1.69,3.06,0.845,3.83,-0.733,2.99
CTCGAAAGGTCGTGCTCAGGTGAGTTTACCAAAC,2.8,5.22,4.34,2.46,5.17,3.84,1.18,3.54
CGTCCAAGGTCAGCAGGTCAGTGTAAGCGACGTG,5.08,6.34,6.61,2.55,4.93,4.01,2.46,2.01
ACTATTAGTTGACTTAGGGCAACGGATACGACGC,0.939,0.643,1.01,0.466,0.497,1.47,0.279,-0.0346
AGAAAGAGGTTACCAAAGATCAGGGAAACGCTTG,1.03,2.51,1.84,0.282,3.17,1.91,-0.577,-0.0812
CCGACTGGGGCATAATGTTACCATAAGCCAGCCC,-0.153,0.0195,0.3,-0.127,0.021,-0.493,-0.413,-0.295
